# Records with an inconclusive call do not appear. Activity calls are given as the source filed them. Unless noted, no rule for the calls is given here.
# Tests used:
# [1] = qHTS profiling for inhibitors of Plasmodium falciparum (3D7) proliferation (AID 743322);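 also: infected erythrocytes exposed to compound for 72 h before lysis; 100% = DMSO vehicle wells and 0% = 0.29 µM artemisinin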; conditions: P. falciparum 3D7 proliferation; at 28.7 µM (top of the series)
# Summary of the method: (§1)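 Erythrocytes infected with P. falciparum (0.3% parasitemia, 2.5% hematocrit) incubated with compounds 72 h at 37 C, 5% CO2. Lysis with saponin/Triton buffer containing SYBR Green I, overnight at room temperature in the dark; DNA fluorescence (485/535 nm) normalised to 0.29 uM artemisinin and DMSO.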
# [2] = qHTS profiling for inhibitors of Plasmodium falciparum (DD2) proliferation (AID 743323); conditions: lower = more inhibition; at 28.7 µM (top of the series)
# Summary of the method: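 1536-well qHTS; infected RBCs 0.3% parasitemia/2.5% Hct final; cpd 72 h 37 C 5% CO2; lysis buffer + SYBR Green I, o/n RT dark; FI 485/535; norm. to 0.29 uM artemisinin and DMSO, plate-stack corrected.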
# [3] = qHTS profiling for inhibitors of Plasmodium falciparum (HB3) proliferation (AID 743324; active = well fitted curve in the direction sought with a large enough effect; an effect the other way counts as inactive or inconclusive;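 also: 100% = DMSO vehicle wells and 0% = artemisinin-treated control wells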); conditions: Plasmodium falciparum HB3 blood-stage proliferation; at 28.7 µM (top of the series)
# Summary of the method: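 P. falciparum HB3 grown in erythrocytes (0.3% parasitemia, 2.5% hematocrit final) with compound for 72 h at 37 C, 5% CO2. Parasite DNA detected by SYBR Green after saponin/triton lysis overnight; normalized to 0.29 uM artemisinin and DMSO.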
# [4] = qHTS profiling of the MIPE4 collection as inhibitors of Plasmodium falciparum (3D7) proliferation (AID 743344);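 also: scaled between DMSO vehicle wells and 0.29 µM artemisinin as full inhibition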; conditions: P. falciparum 3D7 in erythrocytes, SYBR Green DNA fluorescence, 72 h; at 28.5 µM (top of the series) unless noted
# Summary of the method: as §1
# [5] = qHTS profiling of the MIPE4 collection as inhibitors of Plasmodium falciparum (DD2) proliferation (AID 743345); conditions: P. falciparum Dd2 in erythrocytes, SYBR Green DNA, 72 h; at 28.5 µM (top of the series) unless noted
# Summary of the method: as §1
# [6] = qHTS profiling of the MIPE4 collection as inhibitors of Plasmodium falciparum (DD2) proliferation (Rep 2) (AID 743346); conditions: P. falciparum Dd2 in erythrocytes, SYBR Green DNA, 72 h; at 28.5 µM (top of the series) unless noted
# Summary of the method: as §1
# [7] = qHTS profiling of the MIPE4 collection as inhibitors of Plasmodium falciparum (HB3) proliferation (AID 743347);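 also: plate controls were DMSO vehicle wells for no effect and artemisinin wells for full effect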; conditions: P. falciparum HB3 in erythrocytes, SYBR Green DNA, 72 h; at 28.5 µM (top of the series) unless noted
# Summary of the method: as §1
# [8] = High-throughput drug toxicity screening in the BPDCN cell line Gen2.2 (AID 1224824); conditions: Gen2.2 BPDCN cells; at 45.8 µM (top of the series) unless noted;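 also: cells exposed to compounds for 48 h before reading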
# Summary of the method: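 Gen2.2 cells, 500 per well in phenol red-free RPMI with 10% FBS, exposed to compounds 48 h at 37 C, 5% CO2; viability by CellTiter-Glo luminescence. Percent activity scaled to DMSO (100%) and 9.2 uM bortezomib final (0%).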
# [9] = High-throughput drug toxicity screening in the BPDCN cell line Cal-1 (AID 1224825); conditions: Cal-1 BPDCN cell viability, qHTS; at 45.8 µM (top of the series) unless noted
# Summary of the method: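 Cal-1 cells, 500 per well in phenol-red-free RPMI with 10% FBS, exposed to compounds for 48 hours at 37C, 5% CO2. Viability read by CellTiter-Glo luminescence; percent activity normalized to DMSO (100%) and 9.2 uM bortezomib final (0%).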
# [10] = qHTS assay for measurement of the activity of small molecule inhibitors on Zika virus induced Caspase-3 activity in human iPSC derived neural progenitor cells (hNPCs) (AID 1224857; active = well fitted curve in the direction sought with a large enough effect; an effect the other way counts as inactive or inconclusive; also: % of control where 0% means no effect; nearly all actives have a fitted effect of over 65% in size)
# Summary of the method: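 Caspase-3/7 induction by a 6-hour ZIKV infection was quantified with a luminescent Caspase-Glo 3/7 reagent incubated 30 minutes at room temperature. Compounds were preincubated with hNPCs for 1 hour; inhibition was calculated against uninfected and infected control wells.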
smiles,measurement,setting,value
CC(NCc1ccc2c(c1)nc(NC(=O)c1ccc(-c3cn[nH]c3)s1)n2CC(C)(C)O)C(C)(C)C (stereo not given),remaining parasite growth % (stronger effect = lower value),[1],-1.9%
same,"activity, percent of control",[2],-0.339%
same,"remaining proliferation (% of control), lower = more inhibition",[3],-1%
same,"parasite growth, % of DMSO control",[4],5.17%
same,"parasite growth remaining, % of DMSO control (lower = more inhibition)",[5],7.07%
same,"parasite growth, % of control (lower = inhibition)",[6],9.25%
same,"growth, % of control",[7],3.84%
same,"cell viability, % of control (lower = more cytotoxic)",[8],2.71%
same,viability (% of control),[9],2.63%
same,Potency,[10],inactive
CC(C)(C)c1cnc(CSc2cnc(NC(=O)C3CCNCC3)s2)o1,remaining parasite growth % (stronger effect = lower value),[1],9.96%
same,"activity, percent of control",[2],6.95%
same,"remaining proliferation (% of control), lower = more inhibition",[3],7.19%
same,"parasite growth, % of DMSO control",[4],11.9%
same,"parasite growth remaining, % of DMSO control (lower = more inhibition)",[5],13%
same,"parasite growth, % of control (lower = inhibition)",[6],24.1%
same,"growth, % of control",[7],12.8%
same,"cell viability, % of control (lower = more cytotoxic)",[8],1.75%
same,viability (% of control),[9],1.24%
same,Potency,[10],inactive
CCC(=C(c1ccccc1)c1ccc(OCCN(C)C)cc1)c1ccccc1,remaining parasite growth % (stronger effect = lower value),[1],17.2%
same,"activity, percent of control",[2],5.96%
same,"remaining proliferation (% of control), lower = more inhibition",[3],8.11%
same,"parasite growth, % of DMSO control",[4],53.1%
same,"parasite growth remaining, % of DMSO control (lower = more inhibition)",[5],37.8%
same,"parasite growth, % of control (lower = inhibition)",[6],31%
same,"growth, % of control",[7],69.7%
same,"cell viability, % of control (lower = more cytotoxic)",[8],31.7%
same,viability (% of control),[9],23.2%
same,Potency,[10],inactive
CN1CCN(c2ccc3nc(-c4c(N)c5c(F)cccc5[nH]c4=O)[nH]c3c2)CC1,remaining parasite growth % (stronger effect = lower value),[1],-2.13%
same,"activity, percent of control",[2],-0.739%
same,"remaining proliferation (% of control), lower = more inhibition",[3],-3.26%
same,"parasite growth, % of DMSO control",[4],3.66%
same,"parasite growth remaining, % of DMSO control (lower = more inhibition)",[5],6.04%
same,"parasite growth, % of control (lower = inhibition)",[6],7.17%
same,"growth, % of control",[7],2.91%
same,"cell viability, % of control (lower = more cytotoxic)",[8],9.8%
same,viability (% of control),[9],3.34%
same,Potency,[10],inactive
CC(=O)OCCN1C(=O)c2c(C)nc3ccc(S(=O)(=O)N4CCOCC4)cc3c2C1=O,remaining parasite growth % (stronger effect = lower value),[1],96.2%
same,"activity, percent of control",[2],97.6%
same,"remaining proliferation (% of control), lower = more inhibition",[3],103%
same,"parasite growth, % of DMSO control",[4],365%
same,"parasite growth remaining, % of DMSO control (lower = more inhibition)",[5],102%
same,"parasite growth, % of control (lower = inhibition)",[6],86.6%
same,"growth, % of control",[7],666%
same,"cell viability, % of control (lower = more cytotoxic)",[8],69.9%
same,viability (% of control),[9],47.9%
same,Potency,[10],inactive
COc1cc2c(Oc3ccc4[nH]c(C)cc4c3F)ncnc2cc1OCCCN1CCCC1,remaining parasite growth % (stronger effect = lower value),[1],-0.853%
same,"activity, percent of control",[2],1.27%
same,"remaining proliferation (% of control), lower = more inhibition",[3],0.351%
same,"parasite growth, % of DMSO control",[4],6.49%
same,"parasite growth remaining, % of DMSO control (lower = more inhibition)",[5],8.16%
same,"parasite growth, % of control (lower = inhibition)",[6],15.9%
same,"growth, % of control",[7],6.98%
same,"cell viability, % of control (lower = more cytotoxic)",[8],7.59%
same,viability (% of control),[9],6.46%
same,Potency,[10],inactive
CC(C)=CCCC(C)=CCCC(C)=CCSc1ccccc1C(=O)O,remaining parasite growth % (stronger effect = lower value),[1],101%
same,"activity, percent of control",[2],118%
same,"remaining proliferation (% of control), lower = more inhibition",[3],92%
same,"parasite growth, % of DMSO control",[4],22.6%
same,"parasite growth remaining, % of DMSO control (lower = more inhibition)",[5],25.3%
same,"parasite growth, % of control (lower = inhibition)",[6],33.1%
same,"growth, % of control",[7],15.5%
same,"cell viability, % of control (lower = more cytotoxic)",[8],9.26%
same,viability (% of control),[9],19%
same,Potency,[10],inactive
CCN1CCN(Cc2ccc(-c3cc4c(N[C@H](C)c5ccccc5)ncnc4[nH]3)cc2)CC1,remaining parasite growth % (stronger effect = lower value),[1],-0.0025%
same,"activity, percent of control",[2],1.84%
same,"remaining proliferation (% of control), lower = more inhibition",[3],0.0196%
same,"parasite growth, % of DMSO control",[4],5.16%
same,"parasite growth remaining, % of DMSO control (lower = more inhibition)",[5],8.31%
same,"parasite growth, % of control (lower = inhibition)",[6],7.53%
same,"growth, % of control",[7],8.9%
same,"cell viability, % of control (lower = more cytotoxic)",[8],42.9%
same,viability (% of control),[9],6.05%
same,Potency,[10],inactive
Cc1ccc(C(=O)Nc2cccc(C(F)(F)F)c2)cc1-c1ccc2nc(NCCN3CCOCC3)ncc2c1,remaining parasite growth % (stronger effect = lower value),[1],-2.64%
same,"activity, percent of control",[2],0.812%
same,"remaining proliferation (% of control), lower = more inhibition",[3],-1.12%
same,"parasite growth, % of DMSO control",[4],6.03%
same,"parasite growth remaining, % of DMSO control (lower = more inhibition)",[5],7.55%
same,"parasite growth, % of control (lower = inhibition)",[6],22.9%
same,"growth, % of control",[7],8.15%
same,"cell viability, % of control (lower = more cytotoxic)",[8],11.1%
same,viability (% of control),[9],5.9%
same,Potency,[10],inactive

# Source: PubChem BioAssay (NCATS)
